Holding throughout (assay type): functional
Test [1] concerns the target Solute carrier family 2, facilitated glucose transporter member 1 (Homo sapiens) (UniProt P11166). Nature of the test: ST_JUDE_LEISH: Cytotoxicity at 2uM final concentration against transgenic Leishmania Mexicana promastigotes LmGLUT1 that are glucose transport deficient and complemented with the human glucose transporter GLUT1. Activity is measured by DNA content using SYBR green in vitro.

Test [2] addresses Hexose transporter 1 (Plasmodium falciparum) (UniProt O97467). Nature of the test: ST_JUDE_LEISH: Cytotoxicity at 2uM final concentration against transgenic Leishmania Mexicana promastigotes LmPfHT that are glucose transport deficient and complemented with the Plasmodium falciparum hexose transporter. Activity is measured by DNA content using SYBR green in vitro.
The target in test [3] is Glucose transporter (Leishmania mexicana) (UniProt O61059). Nature of the test: ST_JUDE_LEISH: Cytotoxicity at 2uM final concentration against transgenic Leishmania Mexicana promastigotes LmGT2 that are glucose transport deficient and complemented with the L. Mexicana glucose transporter 2. Activity is measured by DNA content using SYBR green in vitro.

Here are results for 39 molecules from ChEMBL document CHEMBL3433997, “St. Jude Leishmania screening dataset” (2016).

Chain of Solute carrier family 2, facilitated glucose transporter member 1 (Homo sapiens) (P11166 whole entry): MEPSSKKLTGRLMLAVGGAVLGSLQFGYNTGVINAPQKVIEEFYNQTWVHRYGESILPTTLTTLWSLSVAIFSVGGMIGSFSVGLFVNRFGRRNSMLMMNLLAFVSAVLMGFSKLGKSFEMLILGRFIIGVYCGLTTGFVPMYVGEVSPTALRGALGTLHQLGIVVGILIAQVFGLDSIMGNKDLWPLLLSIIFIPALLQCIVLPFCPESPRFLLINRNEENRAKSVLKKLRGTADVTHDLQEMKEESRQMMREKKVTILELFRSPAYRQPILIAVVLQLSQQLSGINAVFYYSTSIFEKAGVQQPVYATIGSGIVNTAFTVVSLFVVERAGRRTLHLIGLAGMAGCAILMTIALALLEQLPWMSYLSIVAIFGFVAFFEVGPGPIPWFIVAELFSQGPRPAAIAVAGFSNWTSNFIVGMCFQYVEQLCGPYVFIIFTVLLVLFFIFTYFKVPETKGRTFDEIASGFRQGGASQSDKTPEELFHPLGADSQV

As a reminder, the inhibition is the drop in the measured response relative to a control, in per cent. In the case of `Cc1noc(C)c1-c1ccc2c(Nc3ccccc3C(C)(C)C)c(C(=O)NCc3ccc(C(F)(F)F)cc3)cnc2c1`, the inhibition in test [1] was determined as 3.44%; in test [2], 5.41%; in test [3], 3.69%.

On to `Nc1nc(N)c2c(Cl)c(N3CCOCC3)ccc2n1`, for which the inhibition in test [1] stood at 36.1%; in test [2] it was 39.5%; in test [3], 34.6%.

Turning to `CC(O)C1CCCCN1C(=O)c1ccc(-c2cccc(-c3nc4cc(F)ccc4[nH]3)c2)cc1` (configuration not stated), the inhibition in test [1] amounted to 3.01%; in test [2], 2.87%; in test [3], 3.89%.

Take `COc1ccccc1-c1csc(C(=O)NC2CCCCN(Cc3ccc(C(C)(C)C)cc3)C2)c1` (configuration not stated): the inhibition amounted to 2.42% in test [1], 1.58% in test [2] and 2.61% in test [3].

Take `CCSc1ccccc1COc1c(C)nc(N)nc1N`: the inhibition in test [1] was 6.84%; in test [2], 6.09%; in test [3] it was 2.41%.

As for `Cc1cc(-c2ccc(CNCc3ccsc3)cc2)ccc1S(=O)(=O)NCCN1CCCC1`, the inhibition in test [1] is 61.3%; in test [2], 21.9%; in test [3] it was -0.36%.

In the case of `Cn1ncc2c3c(CCN4CCC(NCc5cc6c(cn5)OCC6)CC4)c(Cl)cnc3ccc21`, the inhibition in test [1] is 0.52%; in test [2], 0.99%; in test [3] it was 0.05%.

As to `CCC1(CC)CN(c2ccccc2)c2ccc(O)cc2S(=O)(=O)C1CC(C)C` (configuration not stated), the inhibition in test [1] stood at 0.72%; in test [2], 0.32%; in test [3], 0.3%.

As to `Cc1cc(N[C@@H](CC(C)C)C(=O)NCCOc2ccccc2)nc(Nc2ccccc2)n1`, the inhibition in test [1] stood at 6.84%; in test [2], 2.42%; in test [3], 1.29%.

On to `COCCNCc1ncsc1-c1ccc2c(Nc3ccc(Oc4ccccc4)cc3)ccnc2c1`, for which the inhibition in test [1] turned out to be 0.02%; in test [2] it was 1.15%; in test [3], 2.26%.

Turning to `O=C(Cc1ccc([N+](=O)[O-])cc1)N1CCc2cc3nccc(N4CCN5CCC[C@@H]5C4)c3cc21`, the inhibition in test [1] was determined as 1.21%; in test [2], 0.39%; in test [3], 2.97%.

Consider `Cc1cc(C2CCN(CCCCNC(=O)c3ccc(NC(=O)c4ccc(Cl)cc4)cc3)CC2)c(C)cc1OCc1ccccn1`, for which the inhibition was 2.54% in test [1], 2.64% in test [2] and 0.11% in test [3].

Take `COc1cc2c(cc1CCNCCCCNCCc1cc3c(cc1OC)CCCC3)CCCC2`: the inhibition turned out to be 99.4% in test [1], 98.4% in test [2] and 106% in test [3].

With `COc1cc(Cc2cnc(N)nc2N)cc(OC)c1OCCNC(=O)[C@@H](N)CCC(=O)O`, the inhibition in test [1] was -0.69%; in test [2], 0%; in test [3], 0.12%.

Take `Cc1cc(N2CCCC2)nc(Nc2ccc(NC(=O)COc3ccccc3)cc2)n1`: the inhibition stood at 6.11% in test [1], 6.84% in test [2] and 2.07% in test [3].

With `O=C(CCCCCNC(=O)c1ccc(O)c(-c2ccc(Cl)c(Cl)c2)c1)NCCN1CCCCC1`, the figures for the inhibition in test [1], in test [2] and in test [3] were 2.71%, 2.46% and 3.45%, respectively.

As for `CCCc1ccccc1Nc1nc(C)cc(N(CC)CCCN2CCCCC2)n1`, the inhibition in test [1] stood at 5.33%; in test [2], 5.19%; in test [3] it was 5.53%.

For `CC(=O)c1c(CC(=O)O)c2ccccc2n1O`, the inhibition was 2.28% in test [1], 4.52% in test [2] and 3.07% in test [3].

With `O=C(Nc1ccc(Oc2ccccc2)cc1)N[C@@H](Cc1ccc(O)cc1)C(=O)NC1CCN(Cc2ccc(O)c([N+](=O)[O-])c2)C1` (some centres not stated), the inhibition in test [1] came to 2.19%; in test [2], 1.19%; in test [3], 0.33%.

Regarding `Cc1ccccc1N1CCN(c2ccc(C(=O)NC3CC3)cn2)CC1`, the inhibition in test [1] was 10.9%; in test [2] it was 8.46%; in test [3], 4.25%.

Take `Cc1cc(N2CCOCC2)nc2ccc(NC(=O)c3ccc(Cl)c([N+](=O)[O-])c3)cc12`: the inhibition was found to be 5.45% in test [1], 3.08% in test [2] and 2.75% in test [3].

With `Nc1nc(N)c2c(ccc3c2cnn3Cc2cccnc2)n1`, the inhibition amounted to 39.8% in test [1], 51.2% in test [2] and 38.1% in test [3].

For the molecule `COc1cc(C)nc2ccc(NC(=O)c3cc(C(F)(F)F)cc(C(F)(F)F)c3)cc12`, the inhibition in test [1] turned out to be 16.3%; in test [2], 12.8%; in test [3], 10.1%.

For the molecule `O=C(CCNc1ccnc(NCCc2ccc(F)cc2)n1)Nc1ccccc1`, the inhibition in test [1] came to 3.86%; in test [2], 4.56%; in test [3] it was 3.24%.

Turning to `CC(C)c1cccc(OCC2CCN(c3ncc(C(=O)Nc4ccccc4)cc3Cl)CC2)c1`, the inhibition in test [1] was 2.96%; in test [2] it was 1.07%; in test [3] it was -2.66%.

As to `CCCC1(NC[C@@H](O)[C@H](Cc2ccccc2)NC(=O)c2cc(NCC)cc(N3CCCCS3(=O)=O)c2)CCCCC1`, the figures for the inhibition in test [1], in test [2] and in test [3] were -0.81%, 0.97% and 4.36%, respectively.

`COc1ccccc1CN1CCC(CNC(=O)c2cc(-c3ccc(N(C)C)cc3)cs2)C1` (configuration not stated): the inhibition in test [1] worked out at 15.2%; in test [2] it was 11.8%; in test [3], 10.9%.

On to `CC(C)N1CCN(C(=O)c2ccc(CNCCCN3CCN(c4cccc(Cl)c4Cl)CC3)o2)CC1`, for which the inhibition in test [1] was -2.44%; in test [2], -1.41%; in test [3] it was -1.3%.

Regarding `CC(CN(C)C)C(=O)Nc1cccc(-c2ccc(-c3nc4cc(C(F)(F)F)ccc4[nH]3)cc2)c1` (configuration not stated), the inhibition was 11% in test [1], 9.17% in test [2] and 4.86% in test [3].

As for `CCCn1c(=N)c(C(=O)NCCc2ccccc2)cc2c(=O)n3cccc(C)c3nc21`, the figures for the inhibition in test [1], in test [2] and in test [3] were 5.16%, 7.01% and 2.32%, respectively.

As for `O=C(/C=C/c1ccc(Cl)cc1)NCCCCCN1CCCN(C(=O)Nc2ccc(F)c(Cl)c2)CC1`, the inhibition in test [1] is 5.5%; in test [2], 3.92%; in test [3], 4.64%.

As for `CCN(CC)CCOc1ccc(N(Cc2ccc(C(C)(C)C)cc2)C(=O)c2ccc(Cc3ccccc3)cc2)cc1OC`, the inhibition came to 17.8% in test [1], 14.8% in test [2] and 13.1% in test [3].

`Cc1cccc(Nc2nc(C)cc(N3CCCN(CC4CCCCC4)CC3)n2)c1`: the inhibition in test [1] is -2.84%; in test [2], 1.98%; in test [3], -0.15%.

On to `O=C1COc2ccc3ccccc3c21`, for which the inhibition in test [1] is -2.29%; in test [2], 0.78%; in test [3], -0.4%.

Take `O=C(Nc1ccc(Cn2ncc(N3CCCNCC3)c(Cl)c2=O)cc1)Nc1ccc(F)cc1[N+](=O)[O-]`: the results for the inhibition in test [1], in test [2] and in test [3] were 10.2%, 11.4% and 5.42%, respectively.

As for `CN1CCN(Cc2ccc(-c3cccc(-c4nc5ccccc5[nH]4)c3)cc2)CC1`, the values for the inhibition in test [1], in test [2] and in test [3] were 1.13%, 0.78% and -2.4%, respectively.

In the case of `CC(C)c1ccc(Nc2nc(NCCc3c[nH]cn3)nc(NCc3ccccc3)n2)cc1`, the inhibition in test [1] was found to be 1.58%; in test [2], 1.6%; in test [3], 0.61%.

As for `Cc1cc(C(=O)Nc2ccc3c(c2)CCN3C2CCN(Cc3ccc4nsnc4c3)C2)no1` (configuration not stated), the inhibition stood at 3.24% in test [1], 2.32% in test [2] and 5.35% in test [3].

As to `CCN(CC)CCCC(C)Nc1ccnc2[nH]c3ccccc3c12` (configuration not stated), the inhibition in test [1] is 6.4%; in test [2], 6.62%; in test [3] it was 4.63%.
